Drawing on PubChem BioAssay (NCATS), this text covers Potency and outcome for 35 compounds.

The nature of experiment [1]: Cell Viability - LYMP1-002 - Assay at 16 hr (AID 948). Note: potency is the fitted concentration of half-maximal effect. In short, it runs like this: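 Acute cytotoxicity is scored as a concentration-dependent fall in intracellular ATP in a human lymphoblastoid line (LYMP1-002) after 16 hr compound exposure at 37 C, measured by luciferase luminescence.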
Experiment [2] can be described thus: MultiTox-Fluor Cytotoxicity Assay - LYMP1-002 - Live Cells (AID 955).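 Note: cells exposed to compound for 16 hours.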 Note: potency is the fitted concentration of half-maximal effect. The method in brief:
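Cells were seeded at 2500 per well and incubated 5 hr. Compounds were then added for 16 hr at 37 C, followed by MultiTox-Fluor reagent for 60 min at room temperature and fluorescence reading of viable-cell protease signal.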

Experiment [3] is described as follows: MultiTox-Fluor Cytotoxicity Assay - LYMP1-002 - Dead Cells (AID 960). Note: nearly all actives have a fitted effect of over 60% in size. Note: potency is the fitted concentration of half-maximal effect. The method in brief:
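Cells were plated, rested 5 hr, then treated with compound dilution series for 16 hr at 37 C. After adding substrate reagent and 60 min at room temperature, dead-cell protease fluorescence gave concentration-response curves fitted by the Hill equation.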

Experiment [4] in a line: MultiTox-Fluor Cytotoxicity Assay - LYMP1-003 - Dead Cells (AID 961).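 Note: cells exposed to compound for 16 h at 37 °C; nearly all actives have a fitted effect of over 70% in size.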 Note: potency is the fitted concentration of half-maximal effect. In short, it runs like this:
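Acute toxicity is scored as increased dead-cell protease activity in human lymphoblastoid LYMP1-003 cells after 16 h compound exposure in complete culture medium. Activity is normalized to DMSO basal and 15 uM tetraoctylammonium bromide as full response.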

Experiment [5] can be described thus: MultiTox-Fluor Cytotoxicity Assay - LYMP1-003 - Live Cells (AID 962).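 Note: cells exposed to compound for 16 hours at 37 °C.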 Note: potency is the fitted concentration of half-maximal effect. In short, it runs like this: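 Acute cytotoxicity is scored as a drop in live-cell protease activity in human lymphoblastoid LYMP1-003 cells after 16 hr compound exposure at 37 C. AC50 values come from Hill-equation modelling of concentration-response data.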
Experiment [6] can be described thus: Cell Viability - LYMP1-003 - Assay at 24 hr (AID 963). Note: potency is the fitted concentration of half-maximal effect. In short, it runs like this: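 Cytotoxicity is scored as a concentration-dependent fall in ATP-linked luciferase signal in human lymphoblastoid LYMP1-003 cells treated 24 hr at 37 C in complete culture medium.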
Experiment [7] in a line: Cell Viability - LYMP1-003 - Assay at 40 hr (AID 964). Note: nearly all actives have a fitted effect of over 60% in size. Note: potency is the fitted concentration of half-maximal effect. The method in brief: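 Luminescent ATP signal (CellTiter-Glo) served as the viability read-out after 40 hr compound treatment of human lymphoblastoid LYMP1-003 cells at 37 C. Decreases in ATP were fitted with the Hill equation to give AC50.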
Experiment [8] is described as follows: Cell Viability - LYMP2-003 (AID 965).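 Note: cells exposed to compounds for 24 h before reading; nearly all actives have a fitted effect of over 50% in size.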 Note: potency is the fitted concentration of half-maximal effect. The method in brief: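 Acute cytotoxicity is scored as a concentration-dependent drop in intracellular ATP, measured by luciferase luminescence in human lymphoblastoid cells treated for 24 hours at 37 C. AC50 values derive from Hill-equation modelling.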
The nature of experiment [9]: Cell Viability - LYMP2-004 (AID 966). Note: nearly all actives have a fitted effect of over 65% in size. Note: potency is the fitted concentration of half-maximal effect. The method in brief: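 qHTS cytotoxicity: human lymphoblastoid line, 24 hr compound treatment, 37 C, complete medium. Viability read as cellular ATP via luciferase luminescence; tetraoctylammonium bromide served as positive control.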
Experiment [10] can be described thus: Cell Viability - LYMP2-005 (AID 967). Note: potency is the fitted concentration of half-maximal effect. The method in brief: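 qHTS viability screen in LYMP2-005 cells: 24 h at 37 C with compound, ATP luminescence via CellTiter-Glo, AC50 from Hill curves.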
A short description of experiment [11]: Cell Viability - LYMP2-009 (AID 968). Note: nearly all actives have a fitted effect of over 55% in size. Note: potency is the fitted concentration of half-maximal effect.
A short description of experiment [12]: Cell Viability - LYMP2-011 (AID 969). Note: nearly all actives have a fitted effect of over 60% in size. Note: potency is the fitted concentration of half-maximal effect. The method in brief: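 In this qHTS cytotoxicity format, compounds are tested across concentrations on human lymphoblastoid cells in complete medium for 24 hours at 37 C. Viability is taken as cellular ATP measured by luciferase luminescence.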
Experiment [13] is described as follows: Cell Viability - LYMP2-013 (AID 970). Note: nearly all actives have a fitted effect of over 55% in size. Note: potency is the fitted concentration of half-maximal effect. In short, it runs like this:
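Cytotoxicity is scored as a concentration-dependent drop in intracellular ATP in human lymphoblastoid cells after 24 hr compound exposure at 37 C. ATP is quantified by luciferase luminescence, and AC50 values come from Hill-equation modeling.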

Experiment [14] is described as follows: Cell Viability - LYMP2-015 (AID 971). Note: nearly all actives have a fitted effect of over 55% in size. Note: potency is the fitted concentration of half-maximal effect. In short, it runs like this:
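Cells are seeded at 2500 per well and incubated 5 hr at 37 C. Compounds are added across a concentration series for 24 hr at 37 C. CellTiter-Glo is added, and luminescence is read after 30 min at room temperature.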

The nature of experiment [15]: Cell Viability - LYMP2-017 (AID 972). Note: nearly all actives have a fitted effect of over 55% in size. Note: potency is the fitted concentration of half-maximal effect. The method in brief: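 Cytotoxicity is scored as a concentration-dependent drop in cellular ATP in a human lymphoblastoid line after 24 hr treatment at 37 C. Values are AC50s from Hill-equation modelling.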
Experiment [16] in a line: Cell Viability - LYMP2-021 (AID 974). Note: potency is the fitted concentration of half-maximal effect. In short, it runs like this: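 Loss of cellular ATP, measured with a luciferase-based CellTiter-Glo readout, serves as the toxicity signal in human lymphoblastoid cells treated for 24 hours at 37 C. Potency is reported as AC50 from a standard Hill model.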
The target in experiment [17] is Pyruvate kinase PKM (Homo sapiens) (UniProt P14618). The experiment can be described thus: qHTS Assay for Activators of Human Muscle Pyruvate Kinase (AID 954; active = well fitted curve in the direction sought with a large enough effect, not every such curve was filed as active). In short, it runs like this: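 Screening used highly purified human pyruvate kinase M2 under submaximal activity, with PEP at its Km and ADP below Km. After an hour at room temperature, ATP was read by luciferase luminescence.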
Chain of Pyruvate kinase PKM (Homo sapiens) (P14618 whole entry, looked up): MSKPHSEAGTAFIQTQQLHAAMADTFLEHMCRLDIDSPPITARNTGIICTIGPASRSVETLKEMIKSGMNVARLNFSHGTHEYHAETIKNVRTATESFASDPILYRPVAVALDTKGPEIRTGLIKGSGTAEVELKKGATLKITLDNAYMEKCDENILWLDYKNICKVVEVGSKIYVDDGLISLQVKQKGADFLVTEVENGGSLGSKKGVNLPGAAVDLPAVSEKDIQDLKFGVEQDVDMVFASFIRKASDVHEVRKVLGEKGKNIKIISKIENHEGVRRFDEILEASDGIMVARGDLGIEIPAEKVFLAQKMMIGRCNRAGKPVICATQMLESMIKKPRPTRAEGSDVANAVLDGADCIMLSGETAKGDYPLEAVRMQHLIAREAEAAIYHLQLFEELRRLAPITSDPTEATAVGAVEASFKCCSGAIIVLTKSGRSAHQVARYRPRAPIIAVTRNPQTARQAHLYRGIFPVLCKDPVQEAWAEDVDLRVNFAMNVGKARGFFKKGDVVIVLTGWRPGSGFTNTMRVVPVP

The target of experiment [18] is Alpha-galactosidase (Coffea arabica) (UniProt Q42656). The experiment can be described thus: Counterscreen for Glucocerebrosidase Inhibitors: qHTS Assay for Coffee Bean alpha-Galactosidase at pH 4.5 (AID 957). Note: series mostly up to about 77 µM. The method in brief: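 Enzyme is added first (2 nM final), then compounds titrated from 0.7 nM to 77 uM, then 80 uM 4-methylumbelliferyl alpha-D-galactopyranoside; after 20 min at room temperature a pH 10 NaOH/glycine stop precedes fluorescence reading at 365/440 nm.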
Chain of Alpha-galactosidase (Coffea arabica) (Q42656 whole entry, looked up): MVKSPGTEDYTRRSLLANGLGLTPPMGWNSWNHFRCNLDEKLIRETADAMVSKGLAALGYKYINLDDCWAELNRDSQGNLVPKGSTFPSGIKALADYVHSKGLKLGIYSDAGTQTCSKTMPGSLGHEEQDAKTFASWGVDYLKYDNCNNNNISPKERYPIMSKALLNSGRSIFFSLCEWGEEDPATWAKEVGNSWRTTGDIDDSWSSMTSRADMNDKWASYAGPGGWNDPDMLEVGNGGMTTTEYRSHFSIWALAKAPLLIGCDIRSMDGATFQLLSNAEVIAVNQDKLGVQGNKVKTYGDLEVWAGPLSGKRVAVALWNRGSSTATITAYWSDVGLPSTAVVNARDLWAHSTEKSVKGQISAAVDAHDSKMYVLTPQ

Experiment [19] concerns the target Pyruvate kinase PKM (Homo sapiens) (UniProt P14618). Briefly: qHTS Assay for Inhibitors of Human Muscle Pyruvate Kinase (AID 958). In short, it runs like this:
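A coupled luminescent readout tracked ATP made from ADP by purified PKM2. Final conditions included 0.1 nM enzyme, PEP and ADP at 0.5 and 0.1 mM, pH 7.2 imidazole buffer with BSA, and a one-hour room-temperature reaction.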

In experiment [20] the target is Pyruvate kinase (Leishmania mexicana) (UniProt Q27686). The experiment can be described thus: qHTS Validation Assay for Activators of Leishmania Mexicana Pyruvate Kinase (AID 959). The method in brief:
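Substrate mix (0.5 mM PEP, 0.1 mM ADP, 7 mM MgCl2, 50 mM KCl, pH 7.2 imidazole) received compound by pin tool, then 0.2 nM LmPYK E451W. After 1 h at room temperature, PKLight was added and luminescence measured.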

The structures appear in SMILES notation. Where “and” joins values, the source holds several entries; their conditions need not be identical. Identical values can stand only once. Records with an inconclusive call do not appear. Calls of active or inactive are those of the source. Unless noted, calls come from the whole dose curve; as a rule, active = well fitted curve in the direction sought with a large enough effect; inconclusive = small, poorly fitted or top-dose-only effect, or another doubt; inactive = no such curve, though single readings can be large; an effect the other way counts as inactive or inconclusive.

Chain of Pyruvate kinase (Leishmania mexicana) (Q27686 2-499 E452W): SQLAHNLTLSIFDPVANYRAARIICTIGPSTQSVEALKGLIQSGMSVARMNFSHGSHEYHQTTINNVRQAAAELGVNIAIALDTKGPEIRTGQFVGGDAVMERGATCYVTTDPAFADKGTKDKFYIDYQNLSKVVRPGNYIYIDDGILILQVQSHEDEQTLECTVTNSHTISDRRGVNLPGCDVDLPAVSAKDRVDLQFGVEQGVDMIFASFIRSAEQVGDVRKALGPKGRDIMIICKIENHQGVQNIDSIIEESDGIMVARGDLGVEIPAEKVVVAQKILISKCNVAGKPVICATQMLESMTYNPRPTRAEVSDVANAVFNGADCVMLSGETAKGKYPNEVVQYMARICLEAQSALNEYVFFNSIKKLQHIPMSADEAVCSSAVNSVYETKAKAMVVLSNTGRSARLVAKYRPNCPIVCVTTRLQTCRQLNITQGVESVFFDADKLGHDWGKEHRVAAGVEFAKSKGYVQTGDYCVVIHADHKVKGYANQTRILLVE

In the case of `O=CC=O`, the Potency result in experiment [1], in [2], in [3], in [4], in experiment [5] and in experiment [6] was “inactive” in each case. For the same compound, the Potency entry in [7], in experiment [8], in [9], in experiment [10], in [11] and in experiment [12] was “inactive” throughout. The Potency entry in [13], in experiment [14], in [15] and in [16] was “inactive” throughout.

Take `Clc1ccccc1Cl`: the Potency entry in [1], in experiment [2], in [3], in experiment [4], in experiment [5] and in experiment [6] was “inactive” each time. Moreover, the Potency result in experiment [7], in [8], in [9], in experiment [10], in experiment [11] and in experiment [12] was “inactive” throughout. Moreover, the Potency entry in experiment [13], in [14], in experiment [15] and in [16] was “inactive” throughout.

For `O=Cc1ccco1`, the Potency entry in experiment [1], in experiment [2], in experiment [3], in [4], in [5] and in experiment [6] was “inactive” each time. For the same compound, the Potency result in experiment [7], in experiment [8], in experiment [9], in experiment [10], in experiment [11] and in experiment [12] was “inactive” each time. For the same compound, the Potency entry in [13], in [14], in [15] and in experiment [16] was “inactive” each time.

Turning to `O=C1C2CC=CCC2C(=O)N1SC(Cl)(Cl)Cl` (stereo unspecified), the Potency in experiment [1] is 7.94 µM (active) and 10 µM (active); in experiment [2] it was 6.31 µM (active) and 5.01 µM (active); in experiment [3], 5.01 µM (active); in experiment [4], 10 µM (active) and 7.94 µM (active); in experiment [5], 12.6 µM (active) and 10 µM (active); in experiment [6], 12.6 µM (active). For the same compound, the Potency was 20 µM (active) in experiment [7]; 12.6 µM (active) in experiment [8]; 10 µM (active) in experiment [9]; 12.6 µM (active) in experiment [10]; 6.31 µM (active) and 5.01 µM (active) in [11]; 6.31 µM (active) in experiment [12]. The Potency in [13] was 5.01 µM (active) and 6.31 µM (active); in [14], 3.98 µM (active); in [15] it was 3.16 µM (active) and 5.01 µM (active); in [16] it was 3.98 µM (active) and 5.01 µM (active).

For `[Cl-].[Cl-].[Hg+2]`, the Potency is 10 µM (active) in [1]; 10 µM (active) in experiment [2]; 15.8 µM (active) in [5]; 7.94 µM (active) in experiment [6]; 1 µM (active) in experiment [7]; 0.794 µM (active) in experiment [8]. Also, the Potency is 0.251 µM (active) in experiment [9]; 0.501 µM (active) in experiment [10]; 10 µM (active) in experiment [11]; 12.6 µM (active) in [12]; 5.01 µM (active) in experiment [13]; 12.6 µM (active) in [14]. Moreover, the Potency was 1 µM (active) in experiment [15] and 1.58 µM (active) in [16].

Take `NCCc1ccc(S(=O)(=O)F)cc1`: the result in experiment [17] and in [18] was inactive.

For the compound `N#CC(C#N)=Cc1cc(O)c(O)c(O)c1`, the compound was called inactive in experiment [17] and in [18].

With `CCN(CCCl)Cc1ccccc1Br`, the compound was classed as inactive in experiment [17] and in experiment [18].

As for `NCCCP(=O)(O)O`, the compound was classed as inactive in experiment [17] and in [18].

Consider `CN1CCc2cc(O)cc3c2[C@H]1Cc1ccc(O)c(O)c1-3`, for which the call in [18] was inactive. In addition, in [19], the Potency result was “inactive”.

For the compound `O=P(O)(O)C(Cl)(Cl)P(=O)(O)O`, the call in experiment [17] and in experiment [18] was inactive.

Take `CP(=O)(O)C1=CCNCC1`: the call in [17] and in [18] was inactive.

On to `COc1ccc2c(c1)/C(=C/c1cnc[nH]1)C(=O)N2`, for which the call in experiment [17] and in [18] was inactive.

Take `COc1ccc2[nH]cc(CCN)c2c1`: the compound was called inactive in experiment [17] and in experiment [18].

In the case of `CCCN(CCC)[C@@H]1CCc2cccc(O)c2C1`, the call in [17] and in experiment [18] was inactive.

As to `CN1CCc2cccc(Cl)c2CC1`, the call in [17] and in experiment [18] was inactive.

As for `CCCn1c(=O)c2[nH]c(C3CCCC3)nc2n(CCCOC(=O)c2ccc(S(=O)(=O)F)cc2)c1=O`, the compound was called inactive in [17] and in [18].

Regarding `O=[N+]([O-])c1ccc2nc(N3CCNCC3)ccc2c1`, the compound was called inactive in experiment [17] and in experiment [18].

Turning to `O=c1c2ccccc2[se]n1-c1ccccc1`, the outcome in experiment [17] was inactive. Besides, the Potency in [19] is 10 µM (active). Also, the Potency result in experiment [20] is “inactive”.

For the compound `C[C@@H]1O[C@H](C[N+](C)(C)C)CS1`, the result in [17] and in experiment [18] was inactive.

For `Cc1c2ccncc2c(C)c2c1[nH]c1ccccc12`, the compound was classed as inactive in [17] and in experiment [18].

For `O=C(O)c1cc[c]([Hg][Cl])cc1`, the compound was called inactive in experiment [17] and in experiment [18]. Besides, the Potency in [19] was 2.51 µM (active). Moreover, the Potency result in experiment [20] was “inactive”.

`C[N+]1(C)CCC(OC(=O)C(c2ccccc2)c2ccccc2)CC1`: in [18], the call was inactive.

As for `NC(=O)COc1c(F)cc(SCCNS(=O)(=O)c2ccccc2)cc1F`, the call in [17] and in experiment [18] was inactive.

Take `CN(N=O)c1ccc(O)c(O)c1`: the call in [18] was inactive. Besides, in experiment [19], the Potency entry is “inactive”.

For `c1ccc2c(N3CCNCC3)cccc2c1`, the call in experiment [17] and in experiment [18] was inactive.

Take `CCCN(CCC)C1Cc2cc(OC)c(OC)cc2C1`: the compound was classed as inactive in experiment [17] and in experiment [18].

On to `C[C@H](N)CN1CCc2ccc(Br)cc21`, for which the compound was classed as inactive in experiment [17] and in experiment [18].

Regarding `CN1CCC(c2c[nH]c3ccc(O)cc23)CC1`, the compound was called inactive in experiment [17] and in [18].

`OCc1cnc[nH]1`: the compound was called inactive in experiment [17] and in experiment [18].

As for `c1ccc2c(c1)[I+]c1ccccc1-2`, the outcome in experiment [17] and in experiment [18] was inactive.

For the compound `CCS(=O)(=O)Nc1cccc(C(=C2CCCCC2)c2cnc[nH]2)c1`, the result in experiment [17] and in [18] was inactive.

For `NC(=O)c1cc(N2CC2)c([N+](=O)[O-])cc1[N+](=O)[O-]`, the compound was called inactive in experiment [17] and in experiment [18].

As to `NNC(=O)c1ccc(O)cc1`, the outcome in [17] and in experiment [18] was inactive.

On to `CN(N=O)c1cc(O)ccc1O`, for which the call in experiment [18] was inactive. Further, in experiment [19], the Potency entry was “inactive”. In addition, the Potency in experiment [20] was 3.16 µM (active).
